Laboratory results published in PubChem BioAssay AID372 (MTDP, 2006).
The whole screen tested about 100,000 compounds, of which about 770 (0.77%) were called active. Only a selection was taken, and actives are over-represented in it overall. A number with no mark means an inactive call. No stated cut-off is given here; in the data, active means inhibition above about 50%; inactive means the rest.

biological target: Gag-Pol polyprotein (Human immunodeficiency virus type 1 group M subtype B (isolate HXB2)) (UniProt P04585); assay: RNase H inhibition, HIV 1 Gag Pol polyprotein, FRET biochemical assay, screening (AID 372); details: HIV-1 RT RNase H, FRET RNA/DNA substrate fluorescence; at 10 µM; active compounds read high

SMILES | inhibition
Clc1ccc(COc2cccc(/C=N/n3cnnc3)c2)c(Cl)c1 | 50% (active)
COc1ccc(CSCC(=O)N/N=C/c2ccccc2O)cc1 | 14%
O=c1[nH]c(-c2ccncc2)nc2ccccc12 | 68% (active)
C/C(=N\NC(=O)c1cc(C)[nH]n1)c1ccc(N)cc1 | 5%
COc1ccc(C(=O)N2CCc3ccccc3C2)cc1 | 15%
O=C(NNc1nc(Nc2ccccc2)nc(N2CCOCC2)n1)Nc1ccc(Cl)cc1 | 72% (active)
O=C(N/N=C/c1ccc(O)c(O)c1)c1ccc([N+](=O)[O-])cc1 | 51% (active)
CC(O)c1cccc(NC(=O)c2nn3c(c2Cl)NC(c2cccs2)CC3C(F)(F)F)c1 (configuration not stated) | 6%
COc1ccc(-c2nn(-c3ccccc3)cc2/C=N/NS(=O)(=O)c2ccccc2)cc1 | 15%
COc1cc(/C=C2\SC(=S)N(NC(=O)c3ccc(O)c(OC)c3)C2=O)ccc1O | 34%
CCOC(=O)C1=C(C)NC2=C(C(=O)CC(C)(C)C2)C1c1cccc(O)c1 (configuration not stated) | 0%
COC(=O)C1=C(C(=O)OC)SC(=C2C(=S)C(C)(C)N(C(=O)/C=C/c3ccc(OC)c(OC)c3)c3ccc(OC)cc32)S1 | 53% (active)
COc1ccc(C(N)=O)cc1NC(=O)c1cccs1 | 0%
O=S(=O)(Nc1cccc(F)c1)c1ccc2ccccc2c1 | 27%
Cc1ccc(-c2nc3ccccc3o2)cc1NC(=S)NC(=O)c1ccccc1C | 12%
O=C1c2ccccc2C(=O)N1CCc1nc2ccccc2c(=O)n1-c1ccc(Br)cn1 | 40%
CC(=O)C1=C(C)NC(SCC(=O)c2ccc(C)cc2)=C(C#N)C1c1ccc(Br)cc1 (configuration not stated) | 18%
CCc1nnc(NC(=O)CCCOc2ccc(Cl)cc2C)s1 | 12%
Cc1ccc2nc(-c3ccc(NC(=S)NC(=O)c4ccc([N+](=O)[O-])cc4)cc3)oc2c1 | 50% (active)
Cc1ncc(CO)c(/C=N/Nc2ccccc2)c1O | 13%
C[n+]1cccc(C(=O)NCCOC(=O)c2ccc(F)cc2)c1 | 0%
O=c1oc2ccccc2cc1-c1csc(-c2ccc(O)cc2)n1 | 43%
COC(=O)c1ccc(C2N(O)C3CCCCC3N2O)cc1 (configuration not stated) | 15%
COc1ccc(OCCCOc2ccccc2Br)cc1 | 12%

SMILES | inhibition
CC(=O)NC(NC(=S)Nc1sc2c(c1C#N)CCCC2)C(Cl)(Cl)Cl (configuration not stated) | 20%
COc1cc(CN2CCN(Cc3ccc(OC)c(OC)c3OC)CC2)cc(OC)c1OC | 4%
COc1ccc(C(N)=CC(=O)C(C)(C)C)cc1 | 7%
CCOc1ccccc1N=C1C(=O)Nc2ccc([N+](=O)[O-])cc21 | 2%
Cc1ccc(OCC(=O)Nc2cccc(-c3nc4cc(Cl)ccc4o3)c2C)c(C)c1 | 27%
O=C(Nc1nccs1)c1ccc(N2C(=O)c3ccc([N+](=O)[O-])cc3C2=O)cc1 | 31%
Cc1ccc2nc(-c3ccc(NC(=S)NC(=O)c4ccccc4)cc3)oc2c1 | 58% (active)
O=C(COc1ccc(Cl)cc1)Nc1ncc(S(=O)(=O)c2ccc([N+](=O)[O-])cc2)s1 | 12%
COc1ccccc1N1CCN(/N=C/C=C\c2ccco2)CC1 | 8%
O=C(N/N=C/c1ccc2ccccc2c1)c1ccc(O)cc1 | 12%
Cc1ccc(NC(=O)C(=NNc2ccccc2)C(=O)Nc2ccc(C)cc2)cc1 | 0%
Cc1ccc(-n2nc3cc(C)c(NC(=O)/C=C/c4cccc([N+](=O)[O-])c4)cc3n2)cc1 | 12%
CCN1C(=O)/C(=C/c2ccc(C)o2)C(=O)NC1=S | 21%
CC(C)C(NC(=O)CN(c1ccccc1F)S(C)(=O)=O)C(C)C | 11%
CCN1C(=O)C(=Cc2ccc(O)cc2)C(=O)NC1=S | 4%
O=C(O)/C=C\C(=O)N/N=C/c1ccccc1 | 4%
O=C(NNC(=O)c1cccc(C#Cc2ccccc2)c1)c1ccc(Br)cc1 | 46%
Cc1cc(OCc2nc(-c3ccc(Cl)cc3Cl)no2)ccc1Br | 7%
CC1=C(C(=O)OCc2ccccc2)C(c2ccccc2Br)C2=C(CC(c3ccccc3)CC2=O)N1 (configuration not stated) | 32%
O=C(Nc1nnc(CSCc2ccc(Cl)cc2Cl)s1)Nc1ccc(Cl)cc1Cl | 33%
CC1(C)NC(=O)N(CC(O)COc2cccc(OCC(O)CN3C(=O)NC(C)(C)C3=O)c2)C1=O (configuration not stated) | 11%
c1cc2ccc3ccc(CN4CCOCC4)c4ccc(c1)c2c34 | 0%
COc1ccc(/C=C2\SC(=O)N(Cc3ccccc3)C2=O)cc1OC | 44%
